# FLuc inh – inhibitors of firefly luciferase; P08659; purified firefly luciferase, luminescence, 8 min; Potency, µM (highest dose often 57.1 µM), inactives show at the top dose activity change, negative = inhibition, hits mostly inhibitors; 72,000 compounds, 2.2% hits; further: on the % scale 0 is the no-effect control and ±100 the full control effect; nearly all actives have a fitted effect of over 40% in size
#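 Compounds were tested as concentration series (qHTS) against purified P. pyralis luciferase with luciferin and 10 uM ATP in 50 mM imidazole pH 7.2, 50 mM KCl, 7 mM MgCl2, 0.01% Tween 20, 0.05% BSA. Luminescence was read after 8 min at ambient temperature.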
# ALOX15 inhib – blocks human 15-lipoxygenase activity. P16050. purified 15hLO-1, xylenol orange hydroperoxide absorbance. Potency, µM (highest dose often 57.1 µM), without a hit: top-dose activity change, negative = inhibition, most hits filed as inhibitors. 74,000 compounds, 1.4% hits; further: on the % scale 0 is the no-effect control and ±100 the full control effect; nearly all actives have a fitted effect of over 55% in size
#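 Hydroperoxide formed from arachidonic acid (50 uM) by purified human 15hLO-1 (40 nM) oxidizes ferrous iron, and the ferric-xylenol orange complex is read at 573 versus 405 nm. Compounds were preincubated 15 min; reaction ran 6 min at room temperature.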
# TSHR ag – activates the human thyroid stimulating hormone receptor. 73,000 compounds, 0.48% hits. Potency, µM (highest dose often 57.1 µM), for the others: top-dose activation, hits mostly activators. P16473. HEK293-CNG-TSHR cells (CNG channel as cAMP sensor), membrane potential dye, cAMP; active means well fitted activation curve with a large enough effect in the main read-out, with a control signal flat, not every such curve was filed as active; inconclusive means small, poorly fitted or top-dose-only effect, or a change in a side signal; inactive means no such curve, though single readings can be large or run the other way; % of control where 0% means no effect;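 further: the control signal comes from parental cells without the receptor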
#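 HEK 293 cells stably expressing TSHR and a modified CNG channel, with CNG-only parental cells as counterscreen, were preloaded 60 min at room temperature with membrane potential dye containing 100 uM RO 20-1724. Compound exposure was 30 min, and depolarization was read as fluorescence at 590 nm.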
# HEK293 cAMP ctrl – parental HEK293 cAMP activation (counter-screen); 73,000 compounds, 2.5% hits; parental HEK293 CNG cAMP sensor, membrane potential fluorescence; AID 938; Potency, µM (doses to about 57.1 µM), inactives show at the top dose activation, most hits filed as activators; further: % of control where 0% means no effect; nearly all actives have a fitted effect of over 55% in size
#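 Parental HEK 293 cells stably expressing a modified CNG channel (no TSHR) report cAMP rise as membrane depolarization. Membrane potential dye with 100 uM RO 20-1724 was loaded for 60 min at room temperature, then compound added for 30 min; fluorescence read at 590 nm.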
# Bst PK mod – modulators of Bacillus stearothermophilus pyruvate kinase; purified pyruvate kinase, luminescence ATP production; ribose 5-phosphate activator present at AC10; Potency, µM; 51,000 compounds, 1.2% hits; in the data active means potency below about 11 µM; inconclusive means mostly about 12 µM to 25 µM;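 the screen sought inhibitors and activators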;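 further: scaled between full activation by ribose 5 phosphate and full inhibition by luteolin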
# Tau fil binding – binders of human tau filaments | AID 596 | Potency, µM (highest dose often 57.1 µM), for inactives: at the top dose activity change, negative = inhibition | 71,000 compounds, 2% hits | recombinant tau filaments, thioflavin S fluorescence, 15 h; filaments grown with octadecylsulfate alongside compound;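 further: on the % scale 0 is the no-effect control and ±100 the full control effect; actives lower thioflavin S fluorescence by blocking filaments or displacing dye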
# Target sequence (P10636 whole entry, looked up): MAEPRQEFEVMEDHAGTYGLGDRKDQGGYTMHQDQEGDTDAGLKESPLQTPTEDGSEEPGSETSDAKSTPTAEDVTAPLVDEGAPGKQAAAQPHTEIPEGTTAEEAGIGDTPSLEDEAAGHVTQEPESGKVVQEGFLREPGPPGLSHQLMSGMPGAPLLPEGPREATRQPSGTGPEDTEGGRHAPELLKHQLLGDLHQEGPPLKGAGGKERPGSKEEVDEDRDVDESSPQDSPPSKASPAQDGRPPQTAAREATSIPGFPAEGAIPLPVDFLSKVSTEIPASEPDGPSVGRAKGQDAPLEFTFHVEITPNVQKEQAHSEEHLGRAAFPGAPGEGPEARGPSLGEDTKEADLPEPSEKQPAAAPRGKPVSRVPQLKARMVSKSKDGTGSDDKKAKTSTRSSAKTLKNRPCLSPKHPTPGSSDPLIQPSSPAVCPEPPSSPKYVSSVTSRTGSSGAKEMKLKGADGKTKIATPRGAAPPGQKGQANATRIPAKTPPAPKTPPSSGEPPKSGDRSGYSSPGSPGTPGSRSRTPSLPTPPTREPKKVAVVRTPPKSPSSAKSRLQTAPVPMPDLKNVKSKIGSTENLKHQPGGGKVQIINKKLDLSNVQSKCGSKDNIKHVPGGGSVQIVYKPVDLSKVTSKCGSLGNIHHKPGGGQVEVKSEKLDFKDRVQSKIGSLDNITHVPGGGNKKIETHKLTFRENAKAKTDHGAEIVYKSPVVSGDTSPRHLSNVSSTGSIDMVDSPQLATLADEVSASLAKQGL
#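 Assay mix: 1 uM His-tagged tau, 30 uM sodium octadecylsulfate, thioflavine S dye in HEPES/NaCl/DTT buffer. Compound is added prior to the inducer. Fluorescence after 15 h at 37 C.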
# The depositor's hits bear a star; i = inactive; ? = inconclusive; . = no result shown; [ ] = dose if it differs, or a comment. The list is not random: actives were taken first. Their share in the collection is about 7.8%. Unless noted, the call rests on the fitted dose curve; in most records, active means well fitted curve in the direction sought with a large enough effect; inconclusive means small, poorly fitted or top-dose-only effect, or another doubt; inactive means no such curve, though single readings can be large; an effect the other way counts as inactive or inconclusive. Potency means the concentration at half of the fitted maximal effect.
SMILES,FLuc inh,ALOX15 inhib,TSHR ag,HEK293 cAMP ctrl,Bst PK mod,Tau fil binding
Cc1ccc2cc3cc(C(=O)N4CCCCC4C)oc3nc2c1 (stereo not drawn),13µM*,0%,18%,20%,?,9%
NCC(=O)Nc1ccccc1,3%[11.4 µM],2%[11.4 µM],?,?,.,5%[11.4 µM]
CCOC(=O)C1CCN(C(=O)Nc2ccc3nc(-c4ccco4)c(-c4ccco4)nc3c2)CC1,-27%,5µM*,0%,-3%,.,0.79µM*
COc1ccc(Cn2c(=O)oc3ccc(C)cc32)cc1OC,-1%,-2%,.,27%,>57,1%
Cc1cc(N2CCCCC2)n2nc(C)c(-c3ccccc3)c2n1,-1%,-16%,1%[11.4 µM],38%,>57,-14%
CN(C)Cc1ccccc1-c1ccc2ncnc(NCc3cccs3)c2c1,3%[2.29 µM],2%,12%,14%,.,-2%
CCC(C(=O)Nc1cc(C)nn1-c1nc(C)cc(C)n1)c1ccccc1 (stereo not drawn),0%,3%,?,16µM*,>57,84%
O=C(NCC(=O)N(Cc1ccc(F)cc1)C(C(=O)NC1CCCC1)c1ccco1)c1ccco1 (stereo not drawn),-1%,10%,?,16µM*,>57,1%
CCOc1ccc(Nc2nc(Cc3nnc(SCC(=O)NCc4ccco4)n3CC)cs2)cc1,-3%,10%,2%,1%,.,-8%
O=C(Nc1ccccc1N1CCCCC1)c1cccs1,0%,-15%,?,25µM*,>57,-2%
CN(C)c1oc(-c2ccc(OCc3ccc(Cl)cc3)cc2)nc1C#N,1%,-6%,3%,17%,0.25*,23%
O=c1cc(-c2ccc(O)c(O)c2)oc2ccccc12,.,1.6µM*,.,.,.,.
Cc1ccc(CCCC(=O)O)cc1C,1%[11.4 µM],6%[11.4 µM],5%[11.4 µM],26%[11.4 µM],.,4%[11.4 µM]
Cc1ccc(C)c(NC(=O)NCc2ccc(Cl)cc2)c1,2%[11.4 µM],0%[11.4 µM],0%[11.4 µM],12%[11.4 µM],.,0%[11.4 µM]
O=C(NC1CCCC1)C(c1cccs1)N(CC1CCCO1)C(=O)Cc1cccs1 (stereo not drawn),2%,-3%,?,0.32µM*,>57,0%
CN(C)c1cccc(C(=O)Nc2cccc(F)c2)c1,16µM*,?,-6%,-3%,.,-29%
COc1ccc(N2CSC3=C(C#N)C(c4cc(OC)ccc4OC)CC(=O)N3C2)c(OC)c1 (stereo not drawn),-22%,?,-8%,4%,.,25µM*
CCN(CC)CCCN1C(=O)c2oc3ccccc3c(=O)c2C1c1cccnc1 (stereo not drawn),2%,5%,-7%,-3%,>57,13%
O=C(c1ccccc1C(=O)N1CCN(c2ccccc2F)CC1)N1CCN(c2ccccc2F)CC1,1%,-2%,?,16µM*,.,18%
CCCCc1nc2c(c3c1CC(C)OC3)CN(CCC(C)C)CC2 (stereo not drawn),.,4%[11.4 µM],-7%[11.4 µM],1%[11.4 µM],.,.
Oc1ccc2ccccc2c1CN(Cc1c(O)ccc2ccccc12)C1CCCCC1,-3%[11.4 µM],-10%[11.4 µM],1%[11.4 µM],-1%[11.4 µM],.,-8%[11.4 µM]
Cc1cc2oc3c(c(=O)c2cc1C)C(c1ccc(F)cc1)N(CCCN1CCOCC1)C3=O (stereo not drawn),1%,-15%,-4%,-4%,.,20µM*
NS(=O)(=O)c1ccc(N=Nc2ccc[nH]c2=O)cc1,1%[11.4 µM],3.2µM*,0%[11.4 µM],-12%[11.4 µM],.,0%[11.4 µM]
COc1cc(C(=O)Nc2ccc(N(C)C)cc2)cc(OC)c1OC,?,-9%,-11%,-10%,.,10µM*
Cc1ccc(-c2nc(-c3ccccn3)no2)cc1Cl,0.4µM*,-10%,.,19%,0.54*,49%
SMILES,FLuc inh,ALOX15 inhib,TSHR ag,HEK293 cAMP ctrl,Bst PK mod,Tau fil binding
COc1ccc(CCNC(=O)Cn2c(-c3nonc3N)nc3ccccc32)cc1OC,0%,6%,?,?,>57,-20%
CCOC(=O)C1CCCN(C(=O)c2cnn3c(C(F)F)cc(-c4ccc(C)cc4)nc23)C1 (stereo not drawn),-1%,-5%,?,7.9µM*,>57,?
CCOC(=O)N1CCN(C(=O)Nc2ccc(Cl)cc2)CC1,-2%,-2%,-12%,6%,>57,-12%
COc1ccccc1Cn1c(-c2ccco2)nc2nc3ccccc3nc21,3.2µM*,-2%,-1%,13%,>57,16µM*
Cc1nc2scc(-c3ccccc3)c2c(=O)n1N,4%,-10%,-1%,-13%,i,9%
Cc1nc2ncnn2c(N2CCN(C(c3ccccc3)c3ccccc3)CC2)c1C,1%,?,?,32µM*,>57,177%
COC(=O)C1(CC(C)C)C=C2C(=C(C(C)C)C(=O)C2C)CN1 (stereo not drawn),.,.,?,?,.,28%
COc1ccc(/C=C/C(=O)c2cc(O)ccc2O)cc1,.,20µM*,.,.,.,.
C[C@@](N)(C(=O)O)c1cccc(CC(=O)O)c1,2%,3%[25.6 µM],15%,2%,.,-18%
CC[N+](CC)(CC)CCOc1ccc(/C=C\c2ccccc2)cc1,-1%,16µM*,0%,-3%,.,-63%
C=CCn1c(C)cc(C(=O)CSc2nnc(Cc3ccccc3)o2)c1C,-3%,-7%,?,?,>57,104%
CCCCn1c(SCC(=O)NC(=O)NCc2ccco2)nc2cc(S(N)(=O)=O)ccc21,-18%,10µM*,25%,17%,>57,15%
CCn1cc(C(=O)N2CCCc3ccccc32)c2cc(OC)c(OC)cc2c1=O,-1%,1%,25%,3%,>57,6%
CCCCC(CC)CNC(=O)c1ccc2c(c1)OCO2 (stereo not drawn),0%,-1%[11.4 µM],?,4µM*,.,-2%[11.4 µM]
NC(=Nc1ccccc1)NC(=O)c1nc(Cl)c(N)nc1N,-26%,-8%,8%,7%,.,-23%
Clc1ccc(-c2nnc(-c3ccccc3)o2)c(Cl)c1,2µM*,-12%,?,32µM*,2.5*,3%
Cc1nc(-c2coc3cc(OCC(=O)O)ccc3c2=O)cs1,4µM*,.,.,.,9.6*,.
CCOc1ccc2c(ccc(/C=C\c3cc(C)c4cccnc4c3O)[n+]2C)c1,-11%[11.4 µM],69%[11.4 µM],0%[11.4 µM],12%[11.4 µM],.,0.63µM*
Cc1ccc(OCCCn2c(CO)nc3ccccc32)cc1,20µM*,18%,11%,19%,i,5%
COc1ccc(S(=O)(=O)N2CCCC(C(=O)Nc3cccnc3)C2)cc1Cl (stereo not drawn),2%,-11%,22%,18%,>57,-3%
Cn1c(/C=N/c2nc3ccccc3[nH]2)nc2ccccc21,-5%,41%,?,?,>57,?
